# Assay outcomes from PubChem BioAssay.
# Hits are enriched below; roughly 1.8% of the tested compounds scored in any of these assays.
# NFkB transloc pot: enhances IL-1B driven NFkB nuclear translocation; HUVEC IL-1B NFkB p65 nuclear translocation imaging; activation, % at 2 µM; actives 0.3% (n = 94,000);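 active = activation above 40%, about the mean plus 3 SD, also judged a hit on visual image review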;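 note: percent activation is computed from the nuclear over cytoplasmic p65 intensity ratio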
# HUVEC tox TNFa: toxic to HUVEC cells under TNF alpha stimulation. HUVEC TNFalpha-stimulated, Hoechst cell count, imaging. cell count reduction, % at 2 µM. actives 0.17% (n = 93,000). AID 848;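 active = cell count reduction exceeding the screen mean by over 5 SD, scaled to untreated wells per plate, cut at about 78% in these data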;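 note: cells counted after 24 h of TNF alpha exposure following the 1 h pretreatment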
# HUVEC tox IL1B: HUVEC cytotoxicity counter-screen, IL-1B stimulated | HUVEC cell count loss, Hoechst imaging | cell count reduction, % at 2 µM | actives 0.41% (n = 94,000) | AID 845;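 active = cell count reduction more than 3 SD above the screen-wide mean, cut at about 70% in these data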;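 note: normalized per plate to untreated control cells as the no-loss baseline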
# VCAM1 TNFa inh: reduces TNF alpha induced VCAM1 expression in HUVEC | actives 0.48% (n = 95,000) | HUVEC TNFa-induced VCAM-1 immunofluorescence, high-content imaging | inhibition, % at 2 µM;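 active = inhibition above the batch mean plus 3 SD, with images confirmed as a hit by eye, cut at about 37% in these data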;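 note: 0% = TNF-stimulated DMSO wells and 100% = unstimulated control wells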
# NFkB transloc inh: blocks IL-1B driven NFkB nuclear translocation in HUVEC cells | HUVEC IL-1B NFkB p65 nuclear translocation imaging | inhibition, % at 2 µM | actives 0.43% (n = 94,000) | AID 796;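 active = inhibition above about 30% together with a positive call from visual inspection of the well image, limit read from the data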;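 note: nuclear over cytoplasmic p65 intensity ratio measured by imaging; 0% = IL-1B stimulated DMSO wells and 100% = unstimulated DMSO wells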
# E-sel TNF inh: TNF alpha driven E-selectin expression inhibition. HUVEC TNFa-induced E-selectin immunofluorescence, high content. AID 1246. actives 0.71% (n = 120,000). inhibition, % at 2 µM;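 active = inhibition above the batch mean plus 3 SD, and confirmed as a hit on visual image review, cut at about 43% in these data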;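 note: 0% = TNF-stimulated DMSO wells and 100% = unstimulated control wells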
# An asterisk follows results filed as active; ? = inconclusive; nt = no result given.
SMILES,NFkB transloc pot,HUVEC tox TNFa,HUVEC tox IL1B,VCAM1 TNFa inh,NFkB transloc inh,E-sel TNF inh
CCCNC(=O)NC1C(NC(=O)NCCC)N(C)C(=O)N1C (centres undefined),27,13,20,2,-27,0
O=C(c1cccc(F)c1F)N1CCCC1,-1,-34,21,0,1,-8
CCOC(=O)c1[nH]c2cc3c(cc2c1NC(=O)CN1CCC(C)CC1)OCO3,-98,-22,86*,12,98*,24
CSc1ccccc1NS(=O)(=O)c1ccc2c(c1)OCCO2,-27,2,70*,5,27,-46
O=C(OCc1ccc(F)cc1)c1ccc2c(c1)-c1ccccc1C2=O,3,29,7,-14,-3,18
O=C(NCCC1=CCCCC1)c1coc(=O)c(Br)c1,-6,-11,1,13,6,86*
COCc1c(CCl)cnc(C)c1O,nt,nt,nt,nt,nt,-23
CCn1c(SCc2nc(CC(=O)Nc3ccccc3OC)no2)nnc1-c1cccs1,2,8,17,-9,-2,100*
Cc1ccc(NC(=O)CC2NCCNC2=O)cc1 (centres undefined),-15,-8,-10,2,14,-3
O=C(COc1ccccc1-c1ccccc1)N/N=C/c1cccc2ccccc12,-15,55,14,69*,15,17
O=C(CSc1nc2ccc(NC(=O)CSc3nnnn3-c3ccccc3)cc2s1)Nc1ccccc1,nt,nt,nt,nt,nt,8
Clc1ccc(-c2noc(CCCOc3ccccc3)n2)cc1,-84,-25,-10,18,84*,9
CCn1c(CNc2nc3ccccc3n2C(C)C)nc2ccccc21,-62,1,-9,15,62*,-17
Cc1ccc(CNC(=O)CCS(=O)(=O)c2ccc(Br)s2)cc1,12,-15,-1,-4,-12,11
CCn1c(CNc2ccc(C)cc2)nnc1SCC(N)=O,11,-38,-13,-20,-11,21
COc1ccc(-n2c(Cc3cccn3C)nnc2SCC(=O)NCC2CCCO2)cc1 (centres undefined),-37,-18,11,6,37*,nt
Cc1nnc2n(c1=O)C(CS(=O)(=O)c1ccc3ccccc3c1)CS2 (centres undefined),nt,nt,nt,nt,nt,-1
CCCCN(CC)CCCNC(=S)Nc1ccc2nc3n(c(=O)c2c1)CCCCC3,nt,nt,nt,nt,nt,9
CN(CCC#N)C(=O)COC(=O)c1ccccc1C(=O)c1ccc(Cl)c([N+](=O)[O-])c1,nt,nt,nt,nt,nt,100*
O=C(Nc1cccc(C(=O)N2CCCCCC2)c1)c1ccco1,-14,10,72*,-5,14,16
O=C(NC(=S)Nc1ccc2c(c1)OCCO2)c1cccc2ccccc12,nt,nt,nt,nt,nt,1
COc1cc(C2C(C#N)=C(N)Oc3c2oc(CO)cc3=O)cc(OC)c1OC (centres undefined),-6,-17,16,12,6,100*
C=CCn1c(N)c(C(=O)NCCC2=CCCCC2)sc1=S,-7,-5,-16,-5,7,11
COc1ccc(OC)c(-n2c(-c3ccc(C)cc3)n[nH]c2=S)c1,-23,6,88*,1,23,3
CC(C)Cn1c(SCC(=O)NC(=O)NC2CCCC2)nc2ccccc21,22,-29,-2,8,-22,nt
SMILES,NFkB transloc pot,HUVEC tox TNFa,HUVEC tox IL1B,VCAM1 TNFa inh,NFkB transloc inh,E-sel TNF inh
CCCNC(=O)N[C@@H](Cc1ccccc1)C(=O)OC,3,-19,-14,3,-3,-28
CCc1nnc(NS(=O)(=O)c2ccc(NC(=S)NC(=O)/C=C/c3ccc(C(C)C)cc3)cc2)s1,-5,-31,4,0,5,-14
Cc1cc(SCC(=O)c2cccs2)nc2ccccc12,nt,nt,nt,nt,nt,75*
COc1ccc(-c2nsc(C(=O)N(c3ccc(F)cc3)C(C(=O)NC3CCCC3)c3ccc(OC)cc3)c2N)cc1 (centres undefined),nt,nt,nt,nt,nt,-59
Cc1ccccc1NC1=C/C(=N\S(=O)(=O)c2cccs2)c2ccccc2C1=O,15,32,-24,86*,-15,76*
Cc1noc(/C=C/c2ccco2)c1S(=O)(=O)N1CCC(C(=O)NCc2ccco2)CC1,-2,-37,12,2,2,nt
CCCNC(=O)CCc1c(C)nc2nc(C)nn2c1C,nt,nt,nt,nt,nt,25
COc1ccc2c(c1)C1(Nc3ccccc3-c3nc4ccccc4n31)C(=O)N2 (centres undefined),-16,3,71*,-1,16,-6
COc1ccc(CCNC(=O)c2cccnc2)cc1,-8,6,-15,-9,8,-1
CCOC(=O)c1cnn(-c2cc(Oc3ccccc3C)ncn2)c1N,-19,-19,0,-48,19,14
CC(C)C(=O)Nc1nnc(CSCc2ccccc2F)s1,-54,5,-6,-7,54*,7
C=CCn1c(SCc2ccc(C(=O)OC)cc2)nnc1-c1sc(N)nc1C,nt,nt,nt,nt,nt,4
Cc1ccc(NC(=O)C2CCCN(S(=O)(=O)c3c(C)noc3C)C2)nc1 (centres undefined),-4,-3,-4,-16,4,65*
CCOc1ccc(C(=O)NCC2CCCO2)cc1 (centres undefined),56*,-16,-25,25,-56,-25
Cc1ccc(Nc2nc(-c3c(C)nc4ccccn34)cs2)cc1,-34,75,34,93*,34*,1
CC1Cc2cc(/C(O)=C3/C(=O)C(=O)N(CCCn4ccnc4)C3c3ccncc3)ccc2O1 (centres undefined),-5,-11,-30,6,5,58*
CCCCCCOc1ccc(-c2ccc(C#N)cn2)cc1,-1,21,25,-8,1,-36
O=C(NC(Cc1c[nH]c2ccccc12)C(=O)O)c1ccco1 (centres undefined),-68,100*,1,?,?,7
O=C(O)c1cccc(S(=O)(=O)Nc2ccccc2Cl)c1,-12,-11,6,95*,12,29
Cc1cc(C)c(C#N)c(SCc2ccccc2)n1,-20,-12,91*,-2,20,-10
COc1cc(NC(=O)Cc2nn(C)c(=O)c3ccccc23)cc(OC)c1OC,nt,-8,nt,5,nt,50*
C=CCc1cccc(/C=N/NC(=O)CCCNc2ccc(C)cc2)c1O,nt,nt,nt,nt,nt,69*
Cn1c(SCc2ccc(Br)cc2)nnc1-c1ccncc1,-8,-16,-31,-1,8,73*
CCOC(=O)CSc1nc(C)cc(C)c1C#N,-50,-2,-5,-14,50*,-4
Cc1ccc(S(=O)(=O)Nc2cc(C(=O)NCCN3CCCC3)ccc2N2CCCCC2)cc1,25,88*,16,74*,-25,nt
Cc1ccc(C)c(C(=O)Cn2ncc(Cl)c(Cl)c2=O)c1,-43,-6,15,17,43*,2
COc1ccc(-c2cnc(OC(C)(C)C)nc2OC(C)(C)C)cc1OC,10,-15,15,-26,-10,0
CCC(C)(C)NC(=O)CN(Cc1ccccc1Cl)C(=O)CCC(=O)Nc1cc(C)ccn1,nt,nt,nt,nt,nt,-15
